# Measurements: ChEMBL document CHEMBL3988442, “University of Dundee, Small-Polar-MMV Screening Library” (2021)
# The campaign covered roughly 48,000 compounds. About 13,000 (27%) showed an effect of 50% or more. The list shows a part of the results.
# Tested on: Wolbachia pipientis
# Test: Anti-Wolbachia Cell-Based Screen
# Type: functional
# Design: scale not given: in the data most compounds retested in dose-response had high values
# Conditions: 5 µM
row,SMILES,Percent Effect [%]
1,Cc1ccc2c(c1)C(=O)CC1(CCN(Cc3ccccc3)CC1)O2,106.6
2,CNC(=O)c1cccc(CNC2CCSc3c(Cl)cccc32)c1 (stereo not given),-5.902
3,O=C(O)c1ccc(Cc2cccc(F)c2)nc1,176.5
4,CCc1ccc(NC(=O)c2cnc(N3CCN(C)CC3)nc2C)cc1,0.5656
5,O=C(O)C(F)(F)F.O=C(O)C(F)(F)F.c1cncc(COCc2nnn3c2CN(Cc2ccsc2)CC3)c1,109.1
6,CCCN1CCC(NC(=O)c2csc(C)c2-c2ccccc2)CC1,2.697
7,CC1c2cc(F)ccc2CCN1CCCS(=O)(=O)C(C)C (stereo not given),-15.92
8,N#CC1(NC(=O)c2nccc3ccccc23)CCC1,2.644
9,Cc1nc(N2CCN(C(=O)c3ccccc3)CC2)c2c(n1)c(C)nn2C,38.43
10,CCS(=O)(=O)CC(=O)Nc1cc(-c2cccc(F)c2F)n[nH]1,100.6
11,Cl.Cn1nc(C2CCCN(Cc3ccc(F)c(F)c3)C2)c2nccnc21 (stereo not given),94.15
12,COC(=O)CNC(=O)C1(NC(=O)c2ccc3[nH]ncc3c2)CCCC1,5.444
13,COc1ccc(CNC(Cn2cncn2)c2ccccc2)cc1C (stereo not given),-2.513
14,CN(C)C1CCCN(C(=O)CCc2csc(N)n2)CC1 (stereo not given),-10.57
15,Cc1cc(-c2ccccc2C(=O)O)nc(C2CCCN(C)C2)n1 (stereo not given),123
16,O=C(c1ncccc1O)N1CCc2c(nc(-c3ccncc3)[nH]c2=O)C1,-0.3257
17,CN1CC(=O)N(C2CCNC2)Cc2c(NC3CCCC3)ncnc21 (stereo not given),104.3
18,CS(=O)(=O)CCOCCNc1ccc(C(F)(F)F)cc1C#N,-20.16
19,O=C(NCC1CCCO1)c1cc(COc2ccccc2F)[nH]n1 (stereo not given),-5.725
20,CC(=O)N1CCC(c2cc(C(F)(F)F)n3ccnc3n2)CC1,1.424
21,Cc1noc(C)c1CN1CCc2ncnc(-c3cnn(C)c3)c2CC1.O=C(O)C(F)(F)F,103.6
22,CCCc1nc(CN(CC)C(=O)c2ccc3c(c2)nnn3C)no1,9.755
23,Cc1cc(C)n(C2CCN(Cc3c(-c4cc(C)on4)nn(C)c3Cl)C2)n1 (stereo not given),0.03188
24,COc1nc(C)c(C(=O)N(C)Cc2nc(-c3ccccn3)no2)s1,6.707

row,SMILES,Percent Effect [%]
1,CN1CC(C(=O)NCCc2ccc3c(c2)OCCO3)CC1=O (stereo not given),92.09
2,CN(Cc1nccs1)C1CCN(c2cccc(-c3cscn3)c2)CC1,-5.707
3,CCS(=O)(=O)N1CCc2nc(C3CCN(C(=O)C4CC4)C3)nc(O)c2C1 (stereo not given),88.69
4,CN1CCC(N(Cc2ccccc2)C(=O)c2ccn3cncc3c2)CC1,-5.801
5,Cc1cc(=O)n2ncnc2n1CC(O)c1ccc(F)cc1F (stereo not given),-38.21
6,CC(C)Cc1noc(CC2CCS(=O)(=O)C2)n1 (stereo not given),-7.316
7,CC(=O)N1CCC(Nc2cccc(OC(F)F)c2C)CC1,-10.39
8,COC(=O)N1CCc2ccccc2C1C(=O)NCc1ccccn1 (stereo not given),-3.953
9,CC1=NN(c2ccc(C(=O)N3CCCC(n4ccnc4)C3)cc2)CC1 (stereo not given),-6.024
10,Nc1c(Cl)cnn1C1CCN(Cc2ccccc2)C1 (stereo not given),-6.784
11,CC(C)Nc1ncnc2c1CCN(C(=O)[C@H]1CCCO1)CC2,89.47
12,C[C@@H]1CN(C2(C(=O)N3CC[C@H](O)C3)Cc3ccccc3C2)C[C@H](C)O1,3.055
13,CSc1nnc(CNC(=O)Nc2ccccc2F)n1C,133
14,O=C1NC[C@@]2(C(=O)O)CN(Cc3cccc(CN4CCOCC4)c3)C[C@@H]12,-10.55
15,CCOc1ccc(NC(=O)N2CCOC(C(N)=O)C2)cc1Cl (stereo not given),142.8
16,CC(C)[C@@H]1CN(C(=O)CN(C)Cc2ccccc2)C[C@H]1C(=O)O,-19.29
17,Cc1noc(C)c1C(=O)NCC(c1ccc(F)cc1)N(C)C (stereo not given),-4.601
18,COCC(=O)N[C@H](C)c1onc(-c2ccc(F)cc2)c1C(=O)O,-10.17
19,Cc1cc(CN(C)C(=O)c2ccc(F)cc2Br)no1,-8.681
20,CN(C)C(=O)CC1CC2(CCN(c3ncccn3)CC2)c2ccccc21.O=C(O)C(F)(F)F (stereo not given),8.977
21,CCn1nnc(NCc2cc(Br)cc(Br)c2OC)n1,107.9
22,O=C(NCc1ccccc1F)N1CCCCC1C1OCCO1 (stereo not given),112.3
23,O=C(O)C(F)(F)F.O=c1cccnn1CC1CN(CC2CCCC2)Cc2nccn2C1 (stereo not given),100.1
24,CN(C)S(=O)(=O)c1csc(C(=O)N2CCC(C(N)=O)CC2)c1,3.976

row,SMILES,Percent Effect [%]
1,CN1CCN(Cc2c[nH]cn2)CC12CCC(=O)N(CC1CC1)CC2 (stereo not given),-17.33
2,CCCc1cc(=O)[nH]c(-c2cccc(CN3CCCCCC3)c2)n1,2.31
3,O=C(CCOc1ccccc1Cl)N1CCN(c2cnccn2)CC1,81.46
4,COCCNC(=O)c1cc(S(=O)(=O)N2CCCC2)cs1,6.896
5,CCc1nnc(SCC(=O)N2CCc3[nH]nc(C4CCC4)c3C2)o1,38.87
6,CCC[C@@H]1CN(C(=O)Cc2sc(C)nc2C)C[C@H]1C(=O)O,9.333
7,Cc1noc(C2CN(S(C)(=O)=O)Cc3ccnn3C2)n1 (stereo not given),-9.743
8,CC(=O)N(C)CC(=O)Nc1cnc(-n2ccnc2)nc1,3.406
9,O=C(NC1CCCC1)c1nc2c(o1)CN(C(=O)CO)C2,-3.342
10,c1cnnc(N2CCCC2CNCc2cccs2)c1 (stereo not given),108.7
11,O=C(c1ccc[nH]1)N1CCO[C@H]2CC(COCc3ccccn3)C[C@@H]21 (stereo not given in full),10.05
12,Cc1nnsc1C(=O)N1CC[C@H](c2ccccc2)[C@@H]2[C@H]1CCCCN2C,109
13,COc1ccc(CNC(=O)N2CCCN(CC3CCCCC3)CC2)cn1,-6.571
14,Cc1nnc(CN2CCCC2c2ccc3c(c2)OCCO3)n1C (stereo not given),15.49
15,CC1c2ncc(COCC3CCCC3)n2CCN1S(=O)(=O)N(C)C (stereo not given),-21.16
16,Cn1cnc2cc(C(=O)NS(=O)(=O)c3ccc(F)cc3)ccc21,-13.37
17,O=C(O)C(F)(F)F.O=C(c1cnccn1)N1CCOCC2(CCN(C3CCOCC3)C2)C1 (stereo not given),8.846
18,CN(C)c1ccc(CC(=O)N2C[C@H](C3CC3)[C@@H](N)C2)cc1,-4.487
19,Cc1nc(CN2CC[C@@H](OCC3CC3)[C@@H]2Cc2cccnc2)cs1.O=C(O)C(F)(F)F.O=C(O)C(F)(F)F,96.59
20,COc1ccccc1-c1ncc(CN2CCCC[C@H](N(C)C)C2)s1,-5.387
21,Cc1ccc(C(=O)N2C[C@@H]3CCCO[C@@H]3[C@H](N3CCOCC3)C2)cn1.O=C(O)C(F)(F)F.O=C(O)C(F)(F)F,-9.984
22,Cc1nc2ccccn2c1CN1C[C@@H](CN(C)C)[C@@H](CO)C1,-2.196
